From PubChem BioAssay (NCI)
The panel holds about 83,000 compounds, 20% with a hit somewhere; the sample as a whole holds those more often.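 Step 1: grow cells in 96-well plates. Step 2: add test compound at a single concentration. Step 3: incubate 48 h. Step 4: record percent growth.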 Calls of active or inactive are those of the source. Rule for the calls: active = growth percent below 10; inactive = the rest.

Legend:
Experiment in all cases: NCI-60 one-dose screen, 48 h (100 = growth as untreated, 0 = no growth, -100 = all killed)
[1] = system: HCT-15 colon; conditions: 10 µM unless noted
[2] = system: HT29 colon; conditions: 10 µM unless noted
[3] = system: SNB-75 CNS; conditions: 10 µM unless noted
[4] = system: SNB-19 CNS; conditions: 10 µM unless noted
[5] = system: U251 CNS; conditions: 10 µM unless noted
[6] = system: PC-3 prostate; conditions: 10 µM unless noted
[7] = system: SK-MEL-5 melanoma; conditions: 10 µM unless noted
[8] = system: UACC-62 melanoma; conditions: 10 µM unless noted
[9] = system: LOX IMVI melanoma; conditions: 10 µM unless noted
[10] = system: SK-MEL-28 melanoma; conditions: 10 µM unless noted
[11] = system: SK-MEL-2 melanoma; conditions: 10 µM unless noted
[12] = system: EKVX NSCLC; conditions: 10 µM unless noted
[13] = system: SN12C renal; conditions: 10 µM unless noted
[14] = system: UO-31 renal; conditions: 10 µM unless noted
[15] = system: TK-10 renal; conditions: 10 µM unless noted
[16] = system: ACHN renal; conditions: 10 µM unless noted
[17] = system: A498 renal; conditions: 10 µM
[18] = system: HL-60(TB) leukemia; conditions: 10 µM unless noted
[19] = system: CCRF-CEM leukemia; conditions: 10 µM unless noted
[20] = system: CAKI-1 renal; conditions: 10 µM unless noted

Measured: growth

COC(=O)[C@@H](C)C[C@H](Cc1ccccc1)NC(=O)c1nc([C@@H](C[C@H](C(C)C)N(C)C(=O)[C@@H](NC(=O)[C@H]2CCCCN2C)C(C)C)OC(C)=O)sc1C(C)C
active: [1] 5.69% | [2] 1.52% | [3] -0.49% | [5] 6.19% | [7] -57.3% | [9] 9.2% | [17] -9.92% | [18] -45.5% | [19] 7.31%
inactive: [4] 27.7% | [6] 21.2% | [8] 29.4% | [10] 49.1% | [11] 20% | [12] 31.2% | [13] 10.8% | [14] 18.3% | [15] 45% | [16] 18.4%

CC(=O)O[C@H](C[C@H](C(C)C)N(C)C(=O)[C@@H](NC(=O)[C@H]1CCCN1C)C(C)C)c1nc(C(=O)N[C@@H](Cc2ccccc2)C[C@H](C)C(=O)O)c(C)s1
active: [2] 2.64% | [5] 5.53% | [7] -19.2% | [17] -2.65% | [18] -19.2% | [19] 8.48%
inactive: [1] 17.7% | [3] 50.5% | [4] 33.2% | [6] 19.2% | [8] 39.3% | [9] 27.4% | [10] 61.9% | [11] 36.5% | [12] 53.7% | [13] 29.2% | [14] 49.3% | [15] 42.4% | [16] 26.7%

Nc1ccc(Cl)cc1
inactive: [1] 100% | [2] 97.5% | [3] 88.3% | [4] 103% | [5] 96.9% | [6] 86% | [7] 99.7% | [8] 101% | [9] 92.8% | [10] 109% | [11] 95.7% | [12] 95.7% | [13] 95.3% | [14] 94.9% | [15] 92.3% | [16] 108% | [17] 103% | [18] 95% | [19] 98.2%

CCCCN(CCCC)P(=O)(Oc1ccccc1)Oc1ccccc1
inactive: [1] 68.1% | [2] 39.1% | [3] 50.9% | [4] 60.1% | [5] 53.1% | [6] 38.6% | [7] 67% | [8] 60.1% | [9] 67.7% | [10] 94.1% | [11] 43.4% | [12] 59% | [13] 59.9% | [14] 42.2% | [15] 78.5% | [16] 80.8% | [17] 93.8% | [18] 32.5% | [19] 61.9%

O=[N+]([O-])CC(O)C(Cl)(Cl)Cl (configuration not stated)
active: [19] -21.1%
inactive: [1] 102% | [2] 111% | [3] 81.1% | [4] 106% | [5] 99.1% | [6] 94.9% | [7] 107% | [8] 107% | [9] 99.8% | [10] 102% | [11] 150% | [12] 101% | [13] 106% | [14] 80.2% | [15] 110% | [16] 96.5% | [17] 87.3% | [18] 83.7%

COc1ccc(C(=O)c2cc(OC)c(OC)c(OC)c2)cc1OC(C)=O
active: [5] 6.47% | [7] -35.1% | [18] -37.1%
inactive: [1] 12.7% | [2] 18.8% | [3] 40.4% | [4] 28.3% | [6] 14.1% | [8] 38.9% | [9] 19.7% | [10] 56.6% | [11] 47.8% | [12] 68.7% | [13] 29.5% | [14] 39.6% | [15] 74.8% | [16] 36.7% | [17] 49.8% | [19] 13.8%

O=C(c1cccc(O)c1O)c1cn(Cc2ccc(F)cc2)c2cccc(O)c12
inactive: [1] 27.8% | [2] 94.5% | [3] 55.3% | [4] 37.3% | [5] 31% | [6] 39.2% | [7] 25.4% | [9] 29.3% | [10] 39.2% | [12] 52.4% | [13] 34% | [15] 77% | [16] 21.5% | [17] 108%
active: [8] 9.18% | [11] -6.9% | [14] -10.3% | [18] -32.8% | [19] 4.35%

CNC(=O)Oc1ccc(C(C)(C)C)cc1OC(=O)NC
inactive: [1] 90.5% | [2] 88.8% | [3] 91% | [4] 101% | [5] 92.3% | [6] 94% | [7] 98.9% | [8] 99.6% | [9] 92.4% | [10] 107% | [11] 70.7% | [12] 82.1% | [13] 95.2% | [14] 94.9% | [15] 98.2% | [16] 106% | [17] 98.8% | [18] 85.8% | [19] 96.6%

COC(=O)[C@@H](C)C[C@H](Cc1ccc(F)cc1)NC(=O)c1csc([C@@H](C[C@H](C(C)C)N(C)C(=O)[C@@H](NC(=O)[C@H]2CCCCN2C)C2CC2)OC(C)=O)n1
inactive: [1] 12.4% | [3] 54.3% | [4] 36.5% | [6] 28.7% | [8] 43.3% | [9] 23.9% | [10] 59% | [11] 24.4% | [12] 43.2% | [13] 31.6% | [14] 55.8% | [15] 72.4% | [16] 34% | [19] 12.6%
active: [2] 0.34% | [5] 5.77% | [7] -20.7% | [17] 9.1% | [18] -35.1%

CSc1nc(Cl)cc(N2CC2)n1
inactive: [1] 100% | [2] 112% | [3] 110% | [4] 108% | [5] 110% | [6] 92.5% | [7] 105% | [8] 97.9% | [9] 111% | [10] 121% | [11] 120% | [12] 106% | [13] 104% | [14] 114% | [15] 107% | [16] 109% | [17] 122% | [18] 96.6% | [19] 77.6%

COC(=O)[C@@H](C)C[C@H](Cc1ccccc1)NC(=O)c1csc([C@@H](C[C@H](C(C)C)N(C)C(=O)[C@H](C)NC(=O)[C@H]2CCCCN2C)OC(C)=O)n1
active: [2] 9.42% | [18] -19.6%
inactive: [1] 45.4% | [3] 18.1% | [4] 27.7% | [5] 10.8% | [6] 19.6% | [7] 19.3% | [8] 28.4% | [9] 39.8% | [10] 58.1% | [11] 41.9% | [12] 53.6% | [13] 36% | [14] 66.4% | [15] 61.7% | [16] 48.2% | [17] 56.4% | [19] 12.3%

CC(=O)Nc1ccc(NC(=O)c2ccc([As](O)O)cc2)cc1
inactive: [1] 85% | [2] 112% | [3] 89.4% | [4] 92.9% | [5] 56.5% | [6] 100% | [7] 98.1% | [8] 78.3% | [9] 76.4% | [10] 118% | [11] 96% | [12] 110% | [13] 93.9% | [14] 69.4% | [15] 136% | [16] 105% | [17] 133% | [18] 44.5% | [19] 47.7%

COC1CC2c3ccccc3C1C(C)=[N+]2C (configuration not stated)
inactive: [1] 101% | [2] 96.6% | [3] 71.7% | [4] 100% | [5] 99.1% | [6] 84.8% | [7] 106% | [8] 91.8% | [9] 94.7% | [10] 145% | [11] 91.8% | [12] 97.4% | [13] 94.1% | [14] 94% | [15] 98.8% | [16] 99.3% | [17] 80.8% | [18] 113% | [19] 76.7%

O=C1C(=Cc2cn(Cc3ccccc3)c3ccccc23)C(=O)N(Cc2ccccc2)C(=O)N1Cc1ccccc1
inactive: [1] 85.8% | [2] 111% | [3] 45% | [4] 87.1% | [5] 75.7% | [6] 90.3% | [7] 104% | [8] 53.1% | [9] 87.2% | [10] 110% | [11] 83.9% | [12] 97.5% | [13] 101% | [14] 73.3% | [15] 40.7% | [16] 86.2% | [18] 96.4% | [19] 118%
active: [17] -95.7%

CC(C)=CCC[C@H](C(=O)O)[C@@H]1CC[C@]2(C)C3=C(CC[C@@]12C)[C@@]1(C)CC[C@H](O)C(C)(C)[C@@H]1CC3
inactive: [1] 97.7% | [2] 91% | [3] 90.1% | [4] 97.1% | [5] 94.5% | [6] 84.8% | [7] 103% | [8] 96.1% | [9] 102% | [10] 103% | [11] 91% | [12] 95% | [13] 102% | [14] 89.8% | [15] 93.8% | [20] 75% | [17] 104% | [19] 109%

CCCCCCCCC(CO)NCCc1ccccc1 (configuration not stated)
inactive: [1] 102% | [2] 73.6% | [3] 108% | [4] 102% | [5] 93.3% | [6] 73.5% | [7] 101% | [8] 98.5% | [9] 103% | [10] 108% | [11] 96.3% | [12] 119% | [13] 99.4% | [14] 88.1% | [15] 98.8% | [17] 95.2% | [18] 70.1% | [19] 62%
